# Molecular target: CDH2
# Assay: pooled miR-30 sensor sort-seq; sequence = guide strand
# Settings: shRNA
# Note: reference of the scale not given here.
row,Sequence,sensor-assay potency score (higher = more potent)
1,TTTGTTTCAAAGTCGATTGGTT,0.586
2,TTTGCTGCATATATCGATCTGG,0.226
3,TTTCTCGATCAAGTCCAGCTGC,-0.018
4,TAAGCTGAGCAAAATCACCATT,-0.593
5,TTTATCTTTAAATTAAGCTGAG,-0.626
6,TTGATTGTAAACATGTTGGGTG,0.885
7,TTATCTTTAAATTAAGCTGAGC,-0.63
8,TTTTGTCTTTTACTTATCGTTT,-0.959
9,TCACATTTGGTGATTCTCGGTC,0.353
10,TTTCTCTTAATAGTCACTGGAG,-0.274

# Molecular target: CDK9
# Assay: as above
# Settings: shRNA
row,Sequence,sensor-assay potency score (higher = more potent)
1,AAGTACTCGAACATGGACGTCA,0.37
2,TTGATCTCCCGCAAGGCTGTAA,-0.379
3,TTGAACACCTCCCCGAAGGTGC,-0.836
4,TATTTGGAAACTTCATCACAAA,-1.19
5,TGAAGGATCTTGATCTCCCGCA,-0.0916
6,TAGAAGCTGAAGGATCTTGATC,-0.488
7,TTTTAGAAGCTGAAGGATCTTG,-0.461
8,TTAGCAGCCTTCATGTCCCTAT,-0.0117
9,TACCAGAGTGTCACCACACGGT,0.18
10,TTCTTCAGAGCCACCTTCTGGC,0.0361
11,TATATACTACCCTTGCAGCGGT,-0.627
12,ATCTCTGCCATGATGCACCCAG,-0.791
13,TCGAACACCAGGTATATACTAC,-0.813
14,AAAACATTGCTCAACAGCCCAG,-1.38
15,TTTCTGTGGATGTAGTAGAGGC,-0.227
16,TCTCGTATTTGGAAACTTCATC,-1.02
17,TTGACCACATTCTCGTGTTTTA,-0.499
18,TATACTACCCTTGCAGCGGTTA,-0.622
19,TACTCGAACATGGACGTCAGGT,-0.285
20,TTGTCGATGAGGTCCAGTGCGT,-0.728
21,ATTCTCGTGTTTTAGAAGCTGA,0.181
22,TTTTCCATCAGCACCTTCTTCA,-0.28
23,AACTTGACCAAAACATTGCTCA,-0.141
24,TCAAGTTGACCACATTCTCGTG,-0.846

# Molecular target: CDKL2
# Assay: as above
# Settings: shRNA
row,Sequence,sensor-assay potency score (higher = more potent)
1,TTTGTCATCGTCACTTTCTAAG,-0.977
2,TTTAAATAGTTTATAATCCTTA,-0.355
3,TTTAGTAACTTGATTTCTCGCA,0.263
4,TTAGTAACTTGATTTCTCGCAT,0.346
5,TAGATAAAGAAACATTTCTGGC,-0.719
6,TAGTAACTTGATTTCTCGCATT,-0.927
